Pf Dd2 inh: inhibitors of Plasmodium falciparum Dd2 growth. Potency, µM (top dose mostly 28.9 µM), usual class: inhibitors. P. falciparum Dd2 growth, SYBR Green, 72 h. 120,000 compounds, 4.3% hits; active means well fitted inhibition curve with a large enough effect; further: nearly all actives have a fitted effect of over 65% in size
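Infected erythrocytes (Dd2, 0.3% parasitemia, 2.5% hematocrit final) are added to compound in RPMI-1640/Albumax II medium, grown 72 h at 37C in low oxygen, then lysed with saponin/Triton-X containing SYBR Green and read by fluorescence.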
Hits are given with their value; - = inactive; [ ] = dose if it differs, or a comment. The sample as a whole holds a higher share of hits than the screen did.

SMILES | Pf Dd2 inh
O=C1[C@H]2CN(Cc3cccc(Cl)c3F)C[C@H]2C(=O)N1CCc1ccccc1 | -
Cc1cccc(=O)n1CCC(=O)N1CCCCC(N)C1 (stereo not drawn) | -
O=C(c1ccccc1F)N1CCC(N2CCOCC2=O)CC1 | -
CCOC(=O)C1(Cc2cccc(OC)c2)CCCNC1 (stereo not drawn) | 11.2µM
COc1ccc(CN2CCC(N3CCCNC3=O)CC2)cc1 | -
COc1ccc(-c2ccnc(N[C@H]3CO[C@H]4[C@@H]3OC[C@H]4OC(=O)Nc3ccc(C(C)(C)C)cc3)n2)cc1 | -
CN1CC(=O)N(C2CCC2)Cc2c1ncnc2N1CCC(N2CCCCC2)CC1 | -
CC1(C)C(=O)Nc2ccc(S(=O)(=O)N3CCC(c4noc(-c5cccnc5)n4)C3)cc21 (stereo not drawn) | -[5.79 µM]
O=C(NC1CCCN(c2cc(-c3ccc(F)cc3)[nH]n2)C1)c1ccc2c(c1)OCO2 (stereo not drawn) | -
Cc1ccc(NC(=O)Cn2c(-c3ccc(F)cc3)nc(C)c(CCO)c2=O)cc1 | -
Cc1ncccc1C(=O)N1CCC(COc2ccc3c(cnn3CC[S+](C)(=O)[O-])c2)CC1 | -
COc1ccccc1CNC(=O)c1ccc(Cn2c(SCc3ccccc3)nc3cccnc32)cc1 | 8.91µM
COCCCNC(=O)CSC1=Nc2ccccc2C2=NC(CCC(=O)NCc3ccccc3OC)C(=O)N12 (stereo not drawn) | -
COc1ccc(CN2C(=O)COC[C@H]2C(=O)NCC2CC2)c(OC)c1 | -
O=C(C1CCOCC1)N1CCC(N2CC3CC(C2)[C@H]2CCCC(=O)N2C3)CC1 (stereo partly drawn) | -
COc1cc(-c2ccnc3nc(CCc4ccccc4)nn23)cc(OC)c1OC | 11µM
O=C(CC1CCOCC1)N1CCC(Cc2ccccc2)CC1 | -
CC(C)CN1C(=O)N(CC(=O)N(C)Cc2ccon2)C(=O)C12CCNCC2 | -
CC(=O)c1cc(CC(=O)N[C@@H]2COCC[C@@H]2OCc2ccccc2)cs1 | -
Cc1ccc(CN(Cc2ccco2)C(=O)COc2ccc(C)c(C)c2)cc1 | -
CN1C(=O)CC[C@]2(C(=O)N3CCN(c4ccc(F)cc4)CC3)CCCC[C@@H]12 | -
CCCNc1ncnc2onc(C)c12 | -
Cc1ccc(C(=O)NCCSc2c[nH]c3ccccc23)cc1C | -
Cc1ccc(-c2c(C(=O)N(C)Cc3ccccc3)oc(=O)c3ccccc23)cc1 | -
CSc1nc2c([nH]c3ccccc32)c(=O)n1-c1ccc(C)cc1 | -
SMILES | Pf Dd2 inh
CCc1cccc2c(C(CC(=O)N3CCCC3)c3cccc(Cl)c3)c[nH]c12 (stereo not drawn) | -
CCc1ccc2c(c1)c(=O)c(S(=O)(=O)c1ccc(F)cc1)cn2CC(=O)Nc1ccccc1OC | -
CC1=C[C@@H](CNC(=O)C2CCCCC2)[C@H](C(C)C)C[C@H]1CC(=O)NCc1cccnc1 | -
c1cnc(N2CCOCC2)c(OC2CCNC2)n1 (stereo not drawn) | 1.4µM
CCCOc1ccc(CN2C[C@@H](CO)[C@H](c3ccccn3)C2)cc1 | 2.8µM
COC(=O)C1=C(C)N=C2SC=C(CC(=O)NCCc3cccs3)N2C1c1cccc(OC)c1 (stereo not drawn) | -
Cc1cnc(C2CCC2)n1CCNS(=O)(=O)c1ccccc1 | -
Cn1cnnc1CC1CCN(S(=O)(=O)c2ccccc2)CC1 | -
Cc1noc(CN(C)C(=O)c2ccc(S(=O)(=O)NCCO)cc2)n1 | -
O=c1n(-c2ccc([N+](=O)[O-])cc2)nc2n1CCN(Cc1ccc(C(F)(F)F)cc1)C2 | -
Cc1ccc(SCc2ccc(-c3nc(C4CCOC4)no3)o2)cc1 (stereo not drawn) | -
COCCNc1cc(-c2cc(C(F)(F)F)ccn2)c2cc[nH]c2n1 | 10µM
Cc1ccccc1C(=O)NC1CCN(c2cc(-c3ccc(Cl)cc3)[nH]n2)C1 (stereo not drawn) | -
O=c1[nH]c(C2CCCN([S+](=O)([O-])c3cccc(C(F)(F)F)c3)C2)nn1-c1cccc(Cl)c1 (stereo not drawn) | -
COc1cccc(CNC(=O)C2=C(C)C(=O)OC23CCCCCC3)c1 | -
Cn1cc(CN2C[C@H](O)C[C@H]2c2nc(-c3cccc([N+](=O)[O-])c3)no2)c2ccccc21 | -
CCOc1ccccc1NC(=O)c1c(NCc2sccc2C)sc2c1CCCCC2 | 13µM
O=C1CCN(C(=O)Cc2ccccc2)CCCC(CO)CCN1 (stereo not drawn) | -
COc1ccccc1NC(=O)c1c(NC(=O)COc2ccccc2)sc2c1CCCCC2 | -
CNC(=O)N1C[C@@H](CN(C)C)[C@H](NS(=O)(=O)c2cc(F)ccc2C)C1 | -
CCC[C@@H]1CN(Cc2cn[nH]n2)C[C@H]1C(=O)O | -
CN(C(=O)CCS(=O)(=O)c1ccccc1)C1CCc2nn(C)c(=O)n2CC1 (stereo not drawn) | -
COC(=O)[C@@H]1Cc2c([nH]c3ccccc23)[C@@H]2C[C@@H](NCCNC(C)=O)C[C@@H](c3cccc(Cl)c3)N12 | 11.2µM
COc1cc(C(=O)N2CCC(c3nc4ccccc4s3)CC2)cc(OC)c1OC | -
Cc1cc(Cl)ccc1-c1ccccc1C=O | -
SMILES | Pf Dd2 inh
COCc1nc2nccc(-c3ccc4c(c3)OCCCO4)n2n1 | -
Cc1ccccc1-c1nn(-c2ccc(F)cc2F)cc1CN1CCC[C@@H]1C(N)=O | -
CN(Cc1ccc(F)cc1)c1ccc2ncc(Nc3ccc4c(c3)OCCO4)n2n1 | 5.62µM
CC(C)C[C@@H]1N[C@H](C(=O)N2CCN(C)CC2)Cc2cn(Cc3cccnc3)c3cccc1c23 | -
Cc1c(Cl)cccc1-n1ncc(C(=O)NCCN2CCN(C)CC2)c1C1CCN(C(=O)OC(C)(C)C)CC1 | 11µM
Cc1c(C(=O)OC(C)C)sc(NC(=O)C2c3ccccc3Oc3ccccc32)c1C(=O)OC(C)C | 2.24µM
CCN1C(=O)C2CC3(CCN(C(=O)c4cnc(C)cn4)CC3)CN2C1=O (stereo not drawn) | -
CCCn1nc(C)c2c1NC(=O)CC2c1ccc(OCC(N)=O)c(OC)c1 (stereo not drawn) | -
Cc1noc(-c2ccccc2OC2CCN(C(=O)c3cnccn3)C2)n1 (stereo not drawn) | -
CCCn1c(C)cnc1CC1CCN(C(=O)C2(c3ccc(OC)cc3)CC2)C1 (stereo not drawn) | 5µM
Cc1ccc(C2(O)CCN(c3ncccc3C(F)(F)F)CC2)nc1 | -
Fc1ccc(-c2ccc3ncc(Nc4ccnc(N5CCOCC5)c4)n3n2)cc1 | 0.562µM
Cc1ccc(NC(=O)C2N(C(C)C)C(=O)C23CCCCC3)cc1 (stereo not drawn) | -
CC(C)C[C@H](CO)NC(=O)C[C@@H]1c2nc(NC(=O)C(C)(C)C)sc2C[C@@H]2[C@](C)(CO)[C@H](O)CC[C@]21C | 8.9µM
O=C(CCc1ccc(O)cc1)N[C@H]1CC[C@H](Nc2nccc(-c3cccnc3)n2)C1 | 11.2µM
COc1ccccc1C(O)c1nc(Nc2ccc(C(C)C)cc2)n[nH]1 (stereo not drawn) | -
COc1ccc(C(=O)N2CCC(Cc3nc(-c4cnccn4)no3)CC2)cc1OC | -
CC(=O)N1CCc2c(sc3c2c(=O)n(Cc2ccccc2)c(=O)n3Cc2ccccc2F)C1 | -
Cc1ccc2c(CNC3CCCC3)c(C(=O)O)n(Cc3ccc(F)cc3)c2c1 | -
CNC(=O)[C@H]1C[C@H](Oc2ccccc2)CN1C(=O)NCCc1ccccc1 | -
CO[C@@H]1CO[C@H]2[C@@H]1OC[C@@H]2n1nnnc1C(C)C | -
CC(C)N1CCN(CCN2CC3(CCN(C(=O)CCN)CC3)OC2=O)CC1 | -

Screens from PubChem BioAssay.
